Measurements from PubChem BioAssay (EPA / NIEHS).
Calls of active or inactive are those of the source. The calls were made as follows: active = hit-call score of the fitted dose curve at least 0.9, where 1 is the maximum; inactive = score below 0.9.

experiment: ATG_GLI_CIS: Attagene CIS-FACTORIAL HepG2 Assay for human Zinc Finger Protein GLI1 (AID 2282945); details: HepG2, Attagene cis-factorial reporter mRNA, GLI element; actives raise or lower the signal
How it was run: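 HepG2 cells transiently transfected with cis-promoter multiplexed reporter units report endogenous transcription factor activity. After 24 h chemical exposure, reporter mRNA was quantified by RT-PCR, 6-FAM labelling, HpaI digestion and capillary electrophoresis, with bidirectional fitting against DMSO.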

SMILES	outcome	AC50
CC(C)=CCOC(=O)c1ccccc1	inactive	–
CC(C)(C)NC(=O)[C@@H]1CN(Cc2cccnc2)CCN1C[C@@H](O)C[C@@H](Cc1ccccc1)C(=O)N[C@H]1c2ccccc2C[C@H]1O	inactive	–
Oc1cccc2ccccc12	inactive	–
C=CN1CCCCCC1=O	inactive	–
Oc1ccc(Oc2ccccc2)cc1	inactive	–
CC(=O)CCc1ccccc1	inactive	–
CNC[C@H](O)[C@@H](O)[C@H](O)[C@H](O)CO	inactive	–
CN(C)c1ccc(C(c2ccccc2)c2ccc(N(C)C)cc2)cc1	inactive	–
c1ccc2c(c1)Oc1ccccc1S2	–	173 µM (active)
CCCCCC[C@@H](O)C/C=C\CCCCCCCC(=O)O	inactive	–
CC[N+](CC)(CC(=O)Nc1c(C)cccc1C)Cc1ccccc1 (tested in a mixture with another compound)	inactive	–
